# From the supplement of paper PMC6279402
# Where a name gives a salt, the structure may show the parent alone. ± gives the standard deviation of the averaged measurements.
# Test system: A549
# Experiment: relative viability (normalised to negative control = 1, bortezomib = 0) (fraction); higher = less cytotoxic
# Details: inflammatory serum-free RHB-A with cytokines + LPS, 5 d + 24 h CellTiter-Blue
# [1] = compound 30 nM, GSK126 pretreatment: 5 uM GSK126
# [2] = compound 30 nM, GSK126 pretreatment: none (vehicle)
# [3] = compound 300 nM, GSK126 pretreatment: 5 uM GSK126
# [4] = compound 300 nM, GSK126 pretreatment: none (vehicle)
Structure (SMILES),relative viability [1],relative viability [2],relative viability [3],relative viability [4]
CN(C)C1CCN(C(=O)c2ccc(NC(=O)Nc3ccc(-c4nc(N5CCOCC5)nc(N5CCOCC5)n4)cc3)cc2)CC1,0.329 ± 0.01,0.428 ± 0.011,0.0588 ± 0.0043,0.088 ± 0.0042
NC(=O)NO [Hydroxyurea],0.998 ± 0.13,1.05 ± 0.1,1.09 ± 0.071,1.06 ± 0.05
NC1(c2ccc(-c3nc4ccn5c(=O)[nH]nc5c4cc3-c3ccccc3)cc2)CCC1,0.679 ± 0.074,0.691 ± 0.063,0.387 ± 0.011,0.522 ± 0.067
Cc1ccc(S(=O)(=O)Nc2nc3ccccc3nc2Nc2ccc3nsnc3c2)cc1,0.8 ± 0.092,0.774 ± 0.06,0.748 ± 0.14,0.842 ± 0.06
NC(=O)c1ccc(N(C(N)=O)c2c(F)cccc2F)nc1-c1ccc(F)cc1F,0.914 ± 0.11,0.873 ± 0.059,1.09 ± 0.055,0.995 ± 0.11
CC(C)CC(=O)Nc1n[nH]c2c1CN(C(=O)C1CCN(C)CC1)C2(C)C,0.84 ± 0.097,0.829 ± 0.069,0.761 ± 0.077,0.787 ± 0.033
Cn1cc(C2=C(c3ccc(Cl)cc3Cl)C(=O)NC2=O)c2ccccc21,0.787 ± 0.042,0.778 ± 0.046,0.695 ± 0.079,0.802 ± 0.05
COc1cc(Nc2ncc3c(n2)-c2ccc(Cl)cc2C(c2c(F)cccc2OC)=NC3)ccc1C(=O)O,0.804 ± 0.087,0.821 ± 0.044,0.523 ± 0.11,0.381 ± 0.048
O=c1cc(N2CCOCC2)oc2c(-c3ccccc3)cccc12,0.773 ± 0.033,0.819 ± 0.048,0.748 ± 0.15,0.835 ± 0.068
OCCn1cc(-c2cnc3nnn(Cc4ccc5ncccc5c4)c3n2)cn1,0.969 ± 0.045,0.9847 ± 0.0075,0.972 ± 0.058,0.9557 ± 0.0093
CC[C@]1(O)C[C@H]2CN(CCc3c([nH]c4ccccc34)[C@@](C(=O)OC)(c3cc4c(cc3OC)N(C=O)[C@H]3[C@@](O)(C(=O)OC)[C@H](OC(C)=O)[C@]5(CC)C=CCN6CC[C@]43[C@@H]65)C2)C1 [Vincristine sulfate],0.453 ± 0.072,0.289 ± 0.031,0.388 ± 0.035,0.303 ± 0.014
Cn1cc(-c2ccc3nnc(C(F)(F)c4ccc5ncccc5c4)n3n2)cn1,0.954 ± 0.11,0.904 ± 0.029,1.001 ± 0.009,0.947 ± 0.026
Cc1ccc(NC(=O)c2cccc(N(C)C)c2)cc1NC(=O)c1ccc(O)cc1,0.965 ± 0.086,1.02 ± 0.11,1.19 ± 0.13,1.15 ± 0.042
Cc1cc(Nc2cc(N3CCN(C)CC3)nc(Sc3ccc(NC(=O)C4CC4)cc3)n2)n[nH]1,0.766 ± 0.087,0.717 ± 0.062,0.584 ± 0.067,0.459 ± 0.052
O=C(O)c1ccc2c(c1)nc(Nc1cccc(Cl)c1)c1ccncc12,0.707 ± 0.14,0.761 ± 0.04,0.728 ± 0.11,0.839 ± 0.12
CC[C@H](Nc1ncnc2nc[nH]c12)c1nc2cccc(F)c2c(=O)n1-c1ccccc1,0.899 ± 0.11,0.876 ± 0.1,0.878 ± 0.08,0.852 ± 0.035
O=C(NC[C@H](O)CO)c1ccncc1Nc1ccc(I)cc1F,0.247 ± 0.056,0.352 ± 0.0078,0.126 ± 0.019,0.159 ± 0.025
Cc1cccc(-c2[nH]c(C(C)(C)C)nc2-c2ccc3nccnc3c2)n1,0.848 ± 0.048,0.828 ± 0.086,0.799 ± 0.036,0.887 ± 0.067
FC(F)(F)c1ccc(/C=C/c2nc(COc3ccc(CCCCn4ccnn4)cc3)co2)cc1 [Mubritinib (TAK 165)],0.798 ± 0.028,0.837 ± 0.061,0.561 ± 0.081,0.94 ± 0.011
Cc1cc(C(=O)NOCCO)c(Nc2ccc(I)cc2F)n(C)c1=O,0.137 ± 0.0076,0.158 ± 0.004,0.0557 ± 0.021,0.0366 ± 0.01
O=C1c2c(O)ccc(O)c2C(=O)c2c(NCCNCCO)ccc(NCCNCCO)c21 [Mitoxantrone; Mitoxantrone dihydrochloride],0.483 ± 0.02,0.376 ± 0.022,0.148 ± 0.013,0.137 ± 0.008
C[C@@H](Oc1cc(-n2cnc3ccc(CN4CCN(C)CC4)cc32)sc1C(N)=O)c1ccccc1C(F)(F)F,0.481 ± 0.028,0.326 ± 0.05,0.517 ± 0.02,0.363 ± 0.072
Nc1nc2[nH]cnc2c(=S)[nH]1 [Thioguanine],0.978 ± 0.039,0.929 ± 0.043,0.917 ± 0.045,1 ± 0.073
Clc1ccc(C2(c3ccc(-c4cn[nH]c4)cc3)CCNCC2)cc1,0.706 ± 0.086,0.77 ± 0.055,0.734 ± 0.044,0.854 ± 0.012
Cc1nc(Nc2ncc(C(=O)Nc3c(C)cccc3Cl)s2)cc(N2CCN(CCO)CC2)n1 [Dasatinib],0.89 ± 0.089,0.882 ± 0.093,1.03 ± 0.077,0.956 ± 0.12
C[C@@H]1CN(CC(=O)Nc2ccc3c(c2)Cc2cccc(-c4cc(=O)cc(N5CCOCC5)o4)c2S3)C[C@H](C)O1,0.816 ± 0.029,0.857 ± 0.089,0.907 ± 0.043,0.943 ± 0.024
CN(c1ncccc1CNc1nc(Nc2ccc3c(c2)CC(=O)N3)ncc1C(F)(F)F)S(C)(=O)=O,0.902 ± 0.22,0.907 ± 0.16,0.907 ± 0.12,0.891 ± 0.13
CNC(=O)c1cc(Oc2ccc(NC(=O)Nc3cc(C(C)(C)C)nn3-c3ccc4ncccc4c3)c(F)c2)ccn1 [DCC-2036 (Rebastinib)],1.37 ± 0.1,1.35 ± 0.12,1.48 ± 0.067,1.57 ± 0.06
